This is a sample that favours compounds with a hit; in the whole collection about 5.9% have one here.
Gal4-VP16 FLuc: Gal4-VP16 reporter inhibition counter-screen. Drosophila S2 Gal4-VP16 UAS-luciferase, luminescence, 20 h. Potency, µM (highest dose often 53.6 µM), actives largely listed as inhibitors. actives 3.5% (n = 310,000). AID 2546;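 further: Gal4-VP16 expression switched on by copper sulfate through the metallothionein promoter; nearly all actives have a fitted effect of over 50% in size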
GLP1R ag: activates the human GLP-1 receptor. P43220. HEK293 GLP-1R CRE-luciferase, luminescence, 4-6 h; cells express a hypersensitive GLP-1R form. Potency, µM (top dose mostly 45.6 µM), hits mostly activators. actives 0.007% (n = 380,000)
Target sequence (P43220 whole entry, looked up): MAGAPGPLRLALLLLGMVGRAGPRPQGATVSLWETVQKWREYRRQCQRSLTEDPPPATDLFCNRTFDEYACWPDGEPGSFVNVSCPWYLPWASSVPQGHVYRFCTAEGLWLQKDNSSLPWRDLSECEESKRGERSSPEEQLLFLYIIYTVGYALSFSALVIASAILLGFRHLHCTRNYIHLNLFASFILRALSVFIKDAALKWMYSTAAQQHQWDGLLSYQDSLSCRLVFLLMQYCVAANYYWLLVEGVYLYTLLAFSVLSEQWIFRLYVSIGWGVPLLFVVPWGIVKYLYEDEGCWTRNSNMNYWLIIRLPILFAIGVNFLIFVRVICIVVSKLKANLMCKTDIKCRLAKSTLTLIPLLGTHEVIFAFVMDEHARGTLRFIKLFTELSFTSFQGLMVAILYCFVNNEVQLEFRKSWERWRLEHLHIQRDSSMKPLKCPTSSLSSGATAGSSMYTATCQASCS
GLP-1R inv ag: inverse agonists of human GLP-1 receptor; P43220; HEK293 GLP-1R CRE-luciferase, luminescence, 24 h; GLP-1R form is constitutively active; Potency, µM (doses to about 38.3 µM), usual class: inhibitors; actives 1.6% (n = 410,000); AID 624417; further: nearly all actives have a fitted effect of over 55% in size
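Constitutively active GLP-1R drives a cAMP-responsive luciferase in stably transfected HEK293 cells; test compounds are added after overnight (12 h) attachment and left 24 hr, and signal loss in luminescence marks inhibition.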
RORg inh: blocks mouse ROR gamma transcriptional activity; P51450; Drosophila S2 Gal4-RORgamma UAS-luciferase reporter, 20 h; Potency, µM (highest dose often 53.6 µM), most hits filed as inhibitors; actives 5.4% (n = 310,000); AID 2551; further: nearly all actives have a fitted effect of over 60% in size
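Luminescence from a UAS-regulated Photinus luciferase reporter in stably transfected Drosophila Schneider cells is measured; decreased signal marks ROR gamma inhibition. Fusion expression is induced by 700 uM copper sulfate for 20 hr.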
HEK293 tox: cytotoxicity in counter-screen for GLP-1R inverse agonists | HEK293 cAMP-luciferase reporter cells, luminescence, 24 h | Potency, µM (doses to about 38.3 µM), actives largely listed as inhibitors | actives 0.13% (n = 410,000);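 further: loss of luciferase light is scored as toxicity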
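Cells in DMEM/10% Nu serum/1% pen-strep, 1536-well format. Pre-incubated 12 h, dosed with 23 nL compound, incubated a further 24 h. Luciferase detection, 12 min at room temp, luminescence.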
Large screens that a line does not name were inactive. The call rests on the fitted dose curve; in most records, active means well fitted curve in the direction sought with a large enough effect; inconclusive means small, poorly fitted or top-dose-only effect, or another doubt; inactive means no such curve, though single readings can be large; an effect the other way counts as inactive or inconclusive.

Nc1[nH]n2c(=O)c3c(nc2c1N=Nc1ccccc1)CCCC3	none
CC(O)C(NS(=O)(=O)c1ccc(Cl)cc1)C(=O)OCC(=O)c1c[nH]c2ccccc12 (stereo not drawn)	GLP-1R inv ag 5.6µM
Cc1ccc(S(=O)(=O)N2c3ccccc3OCC2c2ccccc2)cc1 (stereo not drawn)	Gal4-VP16 FLuc inconclusive, GLP-1R inv ag inconclusive
O=C(NC(=S)N1CCN(c2ccc(Cl)cc2[N+](=O)[O-])CC1)c1ccco1	Gal4-VP16 FLuc 0.25µM, RORg inh 0.28µM, HEK293 tox inconclusive
Cc1ccc(-c2nc(S(=O)(=O)c3ccc(C)cc3)c(SCC(=O)c3ccccc3)o2)cc1	GLP-1R inv ag inconclusive (no result: Gal4-VP16 FLuc, GLP1R ag, RORg inh)
CC(C)CO/N=C1/C[C@@H](O)[C@@H](O)[C@@H]2[C@@H]3C(=O)N(C[C@@H]4CCCO4)C(=O)[C@H]3CC[C@H]12	none (no result: GLP1R ag, GLP-1R inv ag, HEK293 tox)
COC(=O)c1sc(=S)sc1C(=O)OC	Gal4-VP16 FLuc inconclusive, RORg inh 14µM
CC(C)NC(C(=O)Nc1cc(Cl)cc(Cl)c1)c1ccccc1 (stereo not drawn)	GLP-1R inv ag 7.9µM
CCOc1ccc(NC(=S)N(Cc2ccc(N(C)C)cc2)Cc2ccco2)cc1	Gal4-VP16 FLuc 32µM, GLP-1R inv ag inconclusive, RORg inh inconclusive
Cc1ccccc1NC(=S)NNc1ncc(C(F)(F)F)cc1Cl	none
CCn1nc(NC(=O)CC(C)C)c2cc3cccc(C)c3nc21	none
FC(F)(F)c1cnc(NNC(=S)Nc2cccnc2)c(Cl)c1	Gal4-VP16 FLuc inconclusive, GLP-1R inv ag inconclusive, RORg inh 13µM
O=C(Nc1ccncc1)c1cn(-c2ccccc2)nc1-c1cccs1	GLP-1R inv ag inconclusive
O=C(Nc1nc(-c2ccccn2)cs1)C1CC(=O)N(c2ccc3c(c2)OCCO3)C1 (stereo not drawn)	Gal4-VP16 FLuc inconclusive, RORg inh 10µM
CCNc1nc(ON=C(C)C)nc(N(C)C)n1	RORg inh 14µM, HEK293 tox inconclusive
CC(C)(C)OC(=O)NC(Cc1ccccc1)C(=O)NC1COC2CC(n3ccc(=O)[nH]c3=O)OC12 (stereo not drawn)	none (no result: GLP1R ag, GLP-1R inv ag, HEK293 tox)
CCN(CC)c1ccc(-c2n[nH]c(=S)n2-c2ccccc2)cc1	RORg inh 1.6µM
COc1cc(C2C(=O)N(C3CCC(C)CC3)CC(=O)N2CCc2ccc(Cl)cc2)ccc1OC(C)C (stereo not drawn)	none (no result: Gal4-VP16 FLuc, GLP1R ag, RORg inh)
COc1ccc(NC(=S)Nc2ccc(OCc3ccccc3)cc2)c(OC)c1	Gal4-VP16 FLuc 7.1µM, GLP-1R inv ag inconclusive, RORg inh 7.1µM
O=C1C=CC(=O)N1c1cccc(-c2ccccc2)c1	GLP-1R inv ag inconclusive, HEK293 tox 12.6µM
O=C(/C=C/c1ccc(Cl)cc1)NC(=S)NN1CCCCC1c1cccnc1 (stereo not drawn)	Gal4-VP16 FLuc inconclusive, RORg inh 2µM (no result: GLP1R ag, GLP-1R inv ag, HEK293 tox)
Cc1ccccc1C(=O)N1CCN(C(c2ccccc2)c2ccccc2)CC1	GLP-1R inv ag 8.9µM
Cc1nc2nc[nH]n2c(=O)c1NS(=O)(=O)c1ccc(Br)cc1	none (no result: Gal4-VP16 FLuc, GLP1R ag, RORg inh)
CNC(=O)CC1C(=O)N(Cc2ccccc2)C(=S)N1NC(=O)c1cccc(F)c1 (stereo not drawn)	RORg inh inconclusive
O=C1c2ccsc2SCCN1Cc1ccc(Cl)cc1	none
CCn1c(CNc2ccc(C(=O)O)cc2)nc2ccccc21	RORg inh 10µM
COC(=O)C1=C(C)N(CC2CC2)C(=O)N[C@H]1CCc1ccccc1	none (no result: GLP1R ag, GLP-1R inv ag, HEK293 tox)
COC(=O)N[C@@H](/C=C/c1ccccc1)[C@@H](C)[N+](=O)[O-]	none (no result: GLP1R ag, GLP-1R inv ag, HEK293 tox)
O=C1C=C[C@@H](O)[C@H]2[C@@H]3C(=O)N(C[C@@H]4CCCO4)C(=O)[C@@H]3CC[C@H]12	none (no result: GLP1R ag, GLP-1R inv ag, HEK293 tox)
OC(CNc1ccccc1)COc1ccc(OCC(O)CNc2ccccc2)cc1 (stereo not drawn)	Gal4-VP16 FLuc inconclusive, GLP-1R inv ag 6.3µM
COc1cc2c(cc1OC)-c1cc(Nc3ccccc3)nc(=O)n1CC2	none
O=C(/C=C/c1ccco1)Nc1ccccc1C(=O)O	Gal4-VP16 FLuc inconclusive, RORg inh inconclusive
